# Laboratory results as given in PubChem BioAssay.
# A number with no mark means an inactive call. The source made the active and inactive calls.
# Experiment: S. cerevisiae RM11-1a growth modifiers, primary screen, strain RM11-1a, OD600, basal, 24 h (AID 1177);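 further: cultures grown under basal conditions with no added stressor; test concentration not given here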
# Conditions: OD600, 24 h, higher = more signal, called active from +8 up or from −8 down
row,Structure (SMILES),z-score
1,COc1ccc(COC(=O)NN=C2C[C@@H](O)[C@@H](O)[C@@H]3[C@@H]4C(=O)N(Cc5ccccc5)C(=O)[C@@H]4CC[C@@H]23)cc1,0.325
2,O=C1C=C[C@@H](O)[C@@H]2[C@@H]3C(=O)N(Cc4ccccc4)C(=O)[C@@H]3CC[C@@H]12,-0.83
3,CCCC[C@H]1CN2[C@@H](CC[C@@H](C)[C@@H]2c2ccc(Br)cc2)C(=O)O1,0.0621
4,COc1ccc(O[C@H]2C=C[C@@H](C#Cc3ccccc3)O[C@@H]2CO)cc1,-0.76
5,O=C(NCCC[N+]1=CC=NC1c1ccccc1)N1CCCc2nc(-c3ccc(Br)cc3)ccc21 (stereo unspecified),1.6
6,C[C@H]1CC[C@@H](C(=O)O)N[C@@H]1c1ccc(C#Cc2ccccc2)cc1,-18.9 (active)
7,CC(C)CN1CCc2nc(-c3ccccc3)c3c(c2C1)CO[C@@H](C)C3,0.697
8,COc1ccc(COC(=O)NN=C2C[C@@H](O)[C@@H](O)[C@@H]3[C@@H]4C(=O)N(Cc5ccc6c(c5)OCO6)C(=O)[C@@H]4CC[C@H]23)cc1,0.139
9,COC(=O)C(C(=O)OC)C1CCCC(=O)C1 (stereo unspecified),0.386
10,CC(C)[C@@H](OCc1ccccc1)[C@H](C)C=NOC[C@@H](O)[C@H]1O[C@@H]2OC(C)(C)O[C@@H]2[C@H]1O,1.28
11,CCc1cc2c(nc1CC)CCN(CCC(C)=NO[C@@H]1O[C@H](COC(C)=O)[C@@H](OC(C)=O)[C@H](OC(C)=O)[C@H]1OC(C)=O)C2,-0.567
12,COC(=O)[C@H](C)NC(=O)CCC1CC(OC(=O)NCCc2ccc(F)cc2)CC2(CCCC(COC(=O)NCCc3ccccc3OC)O2)O1 (stereo partly specified),0.878
13,CCOC(=O)[C@H](CC(C)C)NC(=O)CCC1CC(OC(=O)NCc2ccc3c(c2)OCO3)CC2(CCCC(COC(=O)NCCc3ccc(Cl)cc3)O2)O1 (stereo partly specified),-0.166
14,CC(CCN1CCc2nc(-c3ccccc3)c(-c3ccccc3)cc2C1)=NOC(C)CN1CCCc2nc(C)c(C)cc21 (stereo unspecified),-0.572
15,O=C1[C@H]2[C@H]3[C@H](O)[C@H](O)CC(=NO[C@@H]4O[C@H](CO)[C@@H](O)[C@H](O)[C@H]4O)[C@@H]3CC[C@H]2C(=O)N1C[C@@H]1CCCO1,-0.633
16,COc1ccc(O[C@H]2C=C[C@@H](c3ccccc3)O[C@@H]2COC(=O)CCC(C)=NOC[C@@H](O)COCc2ccco2)cc1,-1.48
17,CC(C)=CCCC(C)=CCON=C1C[C@@H](O)[C@@H](O)[C@@H]2[C@@H]3C(=O)N(c4cccc(Oc5ccccc5)c4)C(=O)[C@@H]3CC[C@H]12,0.668
18,CO[C@@H]1C=CCC(=O)N[C@@H](C)C(=O)OC[C@@H](NS(=O)(=O)c2ccc(C)cc2)[C@H](C)C=CCC(=O)OC[C@H]1C,-0.876

row,Structure (SMILES),z-score
1,COc1ccc(COC(=O)NN=C2C[C@@H](O)[C@@H](O)[C@@H]3[C@@H]4C(=O)N(c5cccc(Oc6ccccc6)c5)C(=O)[C@@H]4CC[C@H]23)cc1,-1.02
2,CCOC(=O)CCN1C(=O)[C@H]2[C@H]3[C@H](O)[C@H](O)CC(=NNC(=O)OCc4ccccc4)[C@H]3CC[C@H]2C1=O,-1.26
3,CO[C@@H](C(C)C)[C@@H](C)C1OC(=O)CC1O (stereo partly specified),-0.622
4,CCN1C(=O)[C@H]2[C@H]3[C@H](O)[C@H](O)CC(=NO[C@H](C)c4cn([C@@H]5COC[C@H]5O)nn4)[C@@H]3CC[C@H]2C1=O,0.539
5,CCOC(=O)[C@H](CC(C)C)NC(=O)CCC1CC(OC(=O)NCCc2ccc(F)cc2)CC2(CCCC(COC(=O)NCc3cccc(C(F)(F)F)c3)O2)O1 (stereo partly specified),0.924
6,O=C1CCCC=C1C(O)C1CCCCC1 (stereo unspecified),-0.647
7,COc1ccc(COC(=O)NN=C2C[C@@H](O)[C@@H](O)[C@@H]3[C@@H]4C(=O)N(C5CCCCC5)C(=O)[C@@H]4CC[C@@H]23)cc1,-0.286
8,O=C1C2=CC[C@H]3C(=O)N(C4CCCCC4)C(=O)[C@H]3[C@H]2[C@H](O)[C@@H]2O[C@H]12,-1.83
9,O=C1C[C@@H](O)[C@@H](O)[C@@H]2[C@@H]3C(=O)N(C4CCCCC4)C(=O)[C@@H]3CC[C@@H]12,0.356
10,C=CC[C@@H]1C=C[C@H](ON=CC[C@@H]2C=C[C@H](OC(C)=O)[C@@H](COC(C)=O)O2)[C@@H](CO)O1,0.879
11,CC(CCC(=O)OC[C@H]1O[C@H](C#Cc2ccccc2)C=C[C@@H]1Oc1ccc(C)cc1)=NO[C@H](C)c1cn([C@@H]2COC[C@H]2O)nn1,-2.02
12,COC(=O)[C@@H]1CC[C@H](C)[C@@H](c2ccc(C)cc2)N1C(=O)c1ccc(C=NOC[C@@H](O)[C@H]2O[C@@H]3OC(C)(C)O[C@@H]3[C@H]2O)cc1,-0.168
13,C=CC[C@@H]1C=C[C@H](Oc2ccc(C)cc2)[C@@H](COC(=O)NCc2cccc3ccccc23)O1,0.74
14,CCOC(=O)[C@H](CC(C)C)NC(=O)CCC1CC(OC(=O)NCc2ccc3c(c2)OCO3)CC2(CCCC(COC(=O)NCCC(C)C)O2)O1 (stereo partly specified),0.175
15,CCOC(=O)CCN1C(=O)[C@H]2[C@H]3[C@H](O)[C@H](O)CC(=NO[C@@H]4O[C@H](CO)[C@@H](O)[C@H](O)[C@H]4O)[C@@H]3CC[C@H]2C1=O,-0.445
16,COC(=O)[C@H](C)NC(=O)CCC1CC(OC(=O)NCc2ccc3c(c2)OCO3)CC2(CCCC(COC(=O)NCCCN3CCCC3=O)O2)O1 (stereo partly specified),1.04
17,Cc1ccc(S(=O)(=O)N[C@@H]2COC(=O)CC=C[C@@H](C)[C@H](NS(=O)(=O)c3ccc(C)cc3)COC(=O)[C@H](C)NC(=O)CC=C[C@H]2C)cc1,-0.188
18,CCOC(=O)[C@H](CC(C)C)NC(=O)CCC1CC(OC(=O)NCc2ccc3c(c2)OCO3)CC2(CCCC(COC(=O)NCCOC)O2)O1 (stereo partly specified),0.418
